From PubChem BioAssay
The source made the active and inactive calls. Unless noted, how the calls were made is not given here.

Test system: not listed separately
Assay: compounds altering viability of human ES cells (AID 493140);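 further: cells exposed to compounds for four days before counting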
Conditions: human embryonic stem cell survival screen; stronger effect = higher value

| SMILES | survival |
| --- | --- |
| CCCCC/C=C\C/C=C\CCCCCCCC(=O)NCCO | 162 (inactive) |
| CCCCC/C=C\C/C=C\C/C=C\CCCCCCC(=O)NCCO | 87.2 (inactive) |
| CCCCCCCCCCCCCCCCOC[C@@H](COP(=O)([O-])OCC[N+](C)(C)C)OC(C)=O | 78.6 (inactive) |
| CCCCC[C@@H](/C=C/C=C\CCCCCCCC(=O)O)OO | 94.8 (inactive) |
| CCCCC/C=C\C/C=C\C/C=C\C/C=C\CCCC(=O)NCCO | 114 (inactive) |
| CCCCC/C=C\C[C@@H](/C=C/C=C\C/C=C\CCCC(=O)O)OO | 111 (inactive) |
| N#CC(C#N)=Cc1ccc(O)cc1 | 59.8 (inactive) |
| CCCCC/C=C\C/C=C\C/C=C\C=C\[C@H](CCCC(=O)O)OO | 114 (inactive) |
| CCCCCC1OC1C/C=C\CCCCCCCC(=O)O (stereo not given) | 100 (inactive) |
| CCCCC/C=C\C/C=C\C/C=C\C/C=C\CCCC(N)=O | 110 (inactive) |
| CCCCC[C@@H](/C=C/C=C\C/C=C\C/C=C\CCCC(=O)O)OO | 120 (inactive) |
| CCCCC/C=C\C=C\[C@H](CCCCCCCC(=O)O)OO | 87.6 (inactive) |
| CCCCC/C=C\C/C=C\C/C=C\C/C=C\CCCCCC(=O)NCCO | 86.3 (inactive) |

Test system: Hepatitis C virus NS3 helicase
Assay: blockers of NS3h binding to ssDNA – biochemical, fluorescence polarization, LOPAC1280 library, primary screen (AID 687035; in the data active means inhibition above about 37%)
Conditions: Purified HCV NS3 helicase, Cy5-dT15 ssDNA binding fluorescence polarization; stronger effect = higher value; concentration not given here

| SMILES | inhibition |
| --- | --- |
| C[C@H](N)Cc1cccc(C(F)(F)F)c1 | -3% (inactive) |
| C=CCN1C[C@@H](C)N([C@H](c2ccc(C(=O)N(CC)CC)cc2)c2cccc(OC)c2)C[C@@H]1C | -3% (inactive) |
| N#CC(=Cc1ccc(O)c(O)c1)C(N)=S | 3% (inactive) |
| N[C@@]1(C(=O)O)CC[C@@H](C(=O)O)C1 | -5% (inactive) |
| CCNC(=O)[C@H]1O[C@@H](n2cnc3c(N)ncnc32)C(O)[C@H]1O (stereo not given in full) | 0% (inactive) |
| C[C@@H]1O[C@H](C[N+](C)(C)C)C[C@H]1O | -2% (inactive) |
| C=CCN1CCC23c4c5ccc(O)c4O[C@H]2C(=O)CC[C@@]3(O)C1C5 (stereo not given in full) | -4% (inactive) |
| CC(N)c1cccc(Cl)c1Cl (stereo not given) | -2% (inactive) |
| Oc1ccc2c3c1O[C@H]1c4[nH]c5ccccc5c4C[C@@]4(O)C(C2)N(CC2CC2)CCC314 (stereo not given in full) | -4% (inactive) |
| COc1cc(C(O)CN)ccc1O (stereo not given) | -3% (inactive) |
| C[C@@H]1O[C@@H](O[C@H]2C[C@@H](O)[C@]3(CO)[C@@H]4C(CC[C@]3(O)C2)[C@@]2(O)CC[C@H](C3COC(=O)C3)[C@@]2(C)C[C@H]4O)[C@H](O)[C@H](O)[C@H]1O (stereo not given in full) | -1% (inactive) |
| CN1CC[C@@]2(C)c3cc(OC(=O)Nc4ccccc4)ccc3N(C)[C@@H]12 | -3% (inactive) |
| c1ccc2cc(CC3=NCCN3)ccc2c1 | -3% (inactive) |
| NC1CC1c1ccccc1 (stereo not given) | -1% (inactive) |
| NC(CCP(=O)(O)O)C(=O)O (stereo not given) | -3% (inactive) |
| COc1ccc2c(c1)C13CCCCC1C(C2)N(C)CC3 (stereo not given) | -1% (inactive) |
| C=CCN1CC[C@]23CCCCC2[C@H]1Cc1ccc(O)cc13 (stereo not given in full) | -4% (inactive) |
| O=C1CC[C@@]2(O)C3Cc4ccc(O)c5c4C2(CCN3CC2CC2)[C@H]1O5 (stereo not given in full) | -6% (inactive) |
| NC(CP(=O)(O)O)C(=O)O (stereo not given) | -2% (inactive) |
| C[C@]12Cc3cn4c(nc3C=C1CCC1C2CC[C@@]2(C)[C@H]1CC[C@@]2(O)C#N)nc1ccccc14 (stereo not given in full) | 0% (inactive) |
| CCCCCCCCCCCCCC(=O)O[C@@H]1[C@@H](C)[C@@]2(O)[C@@H](C=C(CO)C[C@@]3(O)C(=O)C(C)=C[C@@H]23)C2C(C)(C)[C@@]21OC(C)=O (stereo not given in full) | -2% (inactive) |

Test system: not listed separately
Assay: compounds altering Cy5-DNA-NS3h complex signal – biochemical, LOPAC1280, artefact control for HCV NS3 helicase inhibitor project (AID 687037)
Conditions: Cy5-DNA-NS3h complex fluorescence interference counterscreen

| SMILES | fluorescence ratio (interference) |
| --- | --- |
| C[C@H](N)Cc1cccc(C(F)(F)F)c1 | 1 (inactive) |
| C=CCN1C[C@@H](C)N([C@H](c2ccc(C(=O)N(CC)CC)cc2)c2cccc(OC)c2)C[C@@H]1C | 1 (inactive) |
| N#CC(=Cc1ccc(O)c(O)c1)C(N)=S | 0.9 (inactive) |
| N[C@@]1(C(=O)O)CC[C@@H](C(=O)O)C1 | 1 (inactive) |
| CCNC(=O)[C@H]1O[C@@H](n2cnc3c(N)ncnc32)C(O)[C@H]1O (stereo not given in full) | 1 (inactive) |
| C[C@@H]1O[C@H](C[N+](C)(C)C)C[C@H]1O | 1 (inactive) |
| C=CCN1CCC23c4c5ccc(O)c4O[C@H]2C(=O)CC[C@@]3(O)C1C5 (stereo not given in full) | 1 (inactive) |
| CC(N)c1cccc(Cl)c1Cl (stereo not given) | 1 (inactive) |
| Oc1ccc2c3c1O[C@H]1c4[nH]c5ccccc5c4C[C@@]4(O)C(C2)N(CC2CC2)CCC314 (stereo not given in full) | 1 (inactive) |
| COc1cc(C(O)CN)ccc1O (stereo not given) | 1 (inactive) |
| C[C@@H]1O[C@@H](O[C@H]2C[C@@H](O)[C@]3(CO)[C@@H]4C(CC[C@]3(O)C2)[C@@]2(O)CC[C@H](C3COC(=O)C3)[C@@]2(C)C[C@H]4O)[C@H](O)[C@H](O)[C@H]1O (stereo not given in full) | 1 (inactive) |
| CN1CC[C@@]2(C)c3cc(OC(=O)Nc4ccccc4)ccc3N(C)[C@@H]12 | 1 (inactive) |
| c1ccc2cc(CC3=NCCN3)ccc2c1 | 1 (inactive) |
| NC1CC1c1ccccc1 (stereo not given) | 1 (inactive) |
| NC(CCP(=O)(O)O)C(=O)O (stereo not given) | 1 (inactive) |
| COc1ccc2c(c1)C13CCCCC1C(C2)N(C)CC3 (stereo not given) | 1.1 (inactive) |
| C=CCN1CC[C@]23CCCCC2[C@H]1Cc1ccc(O)cc13 (stereo not given in full) | 1 (inactive) |
| O=C1CC[C@@]2(O)C3Cc4ccc(O)c5c4C2(CCN3CC2CC2)[C@H]1O5 (stereo not given in full) | 1 (inactive) |
| NC(CP(=O)(O)O)C(=O)O (stereo not given) | 1 (inactive) |
| C[C@]12Cc3cn4c(nc3C=C1CCC1C2CC[C@@]2(C)[C@H]1CC[C@@]2(O)C#N)nc1ccccc14 (stereo not given in full) | 1 (inactive) |
| CCCCCCCCCCCCCC(=O)O[C@@H]1[C@@H](C)[C@@]2(O)[C@@H](C=C(CO)C[C@@]3(O)C(=O)C(C)=C[C@@H]23)C2C(C)(C)[C@@]21OC(C)=O (stereo not given in full) | 1 (inactive) |
